Laboratory results reported in PubChem BioAssay (NCI).
This is part of a sample that, as a whole, favours compounds with a hit. Of some 79,000 tested, about 15% had one in any assay. Rule as the data show it: active = growth inhibition above about 70%; inactive = the rest.

Legend:
[1] = NCI Yeast Anticancer Drug Screen. Data for the rad50 strain (AID 155);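 also: 0% = growth of vehicle-only cultures of the same strain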; settings: S. cerevisiae rad50 strain growth inhibition; at 50.0 µM; hits give high values
Method in brief: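 Compounds were tested on a yeast strain with an engineered DNA damage repair alteration; the reported value is growth inhibition normalised to vehicle treatment.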

[2] = NCI Yeast Anticancer Drug Screen. Data for the mec2-1 strain (AID 157); settings: S. cerevisiae mec2-1 strain, at 50.0 µM, hits give high values
Method in brief: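 Readout is yeast growth inhibition, normalised to vehicle-treated controls, in the mec2-1 strain exposed to compound.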

[3] = NCI Yeast Anticancer Drug Screen. Data for the sgs1 mgt1 strain (AID 161);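 also: 0% = growth of cultures given vehicle only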; settings: S. cerevisiae sgs1 mgt1 strain, at 50.0 µM, hits give high values
Method in brief: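 This yeast growth screen uses a strain with defined DNA-repair lesions; compound-treated growth is compared with vehicle-treated growth.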

[4] = NCI Yeast Anticancer Drug Screen. Data for the cln2 rad14 strain (AID 165);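 also: 0% = growth equal to vehicle treated cultures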; settings: S. cerevisiae cln2 rad14 strain, at 50.0 µM, hits give high values
Method in brief: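 Relative to vehicle controls, growth inhibition of compound-treated cln2 rad14 yeast was recorded.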

[5] = NCI Yeast Anticancer Drug Screen. Data for the bub3 strain (AID 167); settings: S. cerevisiae bub3 mutant strain, at 50.0 µM, hits give high values
Method in brief: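 Growth of a checkpoint-deficient yeast mutant is measured after compound exposure. Values represent inhibition relative to vehicle.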

[6] = NCI Yeast Anticancer Drug Screen. Data for the mlh1 rad18 strain (AID 175); settings: S. cerevisiae mlh1 rad18 strain growth inhibition; at 50.0 µM; hits give high values
Method in brief: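 Test agents were incubated with a yeast strain of defined genotype (DNA damage repair defect). Inhibition of growth was derived by comparison with vehicle-exposed cultures.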

Measured: growth inhibition

Cc1cc2c(c(C)c1O)C(C)(C)CN2C(=O)C(C)(C)C
inactive: [1] -12.2% | [2] -53% | [3] 2.55% | [4] -8.85% | [5] 2.1% | [6] -10.9%

O=C(Nc1ccc(C(=O)O)cc1)Nc1nccs1
inactive: [1] 16.9% | [2] 6.5% | [3] 18% | [4] -16.7% | [5] 7.2% | [6] 43.7%

COc1ccc(-c2cc(=O)c3ccc(C)nc3[nH]2)cc1
inactive: [1] -18.9% | [2] -30.8% | [3] -40.4% | [4] -20.7% | [5] -16.1% | [6] -18.8%

COc1cc(/C=C2/C(=O)N(c3ccccc3)N=C2C)cc(OC)c1OC
inactive: [1] 12.6% | [2] -3.4% | [3] 24.1% | [4] 2.5% | [5] 11.6% | [6] 17.9%

O=C(NNC(O)C(F)(F)F)c1ccccc1 (stereo unspecified)
inactive: [1] 12.3% | [2] 2.4% | [3] 10.1% | [4] -35.2% | [5] 11.2% | [6] 1.5%

N#CCCCCN1CCCC1
inactive: [1] 32.2% | [2] -8.7% | [3] 3.4% | [4] 12.7% | [5] 10.1% | [6] 9.05%

CC(=O)N1C(=O)C(=O)c2ccccc21
inactive: [1] 5.9% | [2] -5.4% | [3] -4.8% | [4] -25% | [5] -1.5% | [6] 23.5%

CCOc1ccc(OCC)c(N)c1
inactive: [1] -25.9% | [2] 2.1% | [3] -2.5% | [4] -44% | [5] 10.2% | [6] -19.5%

CC1(C)CC(OP(=O)(OC2CC(C)(C)N(O)C(C)(C)C2)c2ccccc2)CC(C)(C)N1O
inactive: [1] 32.1% | [2] 8.45% | [3] 11.1% | [4] -21.1% | [5] 6.3% | [6] 6.5%

CC(=O)Nc1cc(C)c(C)cc1NC(C)=O
inactive: [1] -23.9% | [2] -16.6% | [3] -8.35% | [4] -21.8% | [5] -5.1% | [6] -7.4%

COc1ccc(NS(=O)(=O)c2ccc(NCc3c4ccccc4nc4ccccc34)cc2)nn1
inactive: [1] -13.3% | [2] 8.2% | [3] 17.2% | [4] 29.7% | [5] -0.45% | [6] 18.5%

CNCC(N)=O
inactive: [1] -0.05% | [2] 5.95% | [3] 15.3% | [4] -2.95% | [5] -2.4% | [6] 33%

c1ccc2c(c1)nc1n2CC2(CS1)CSc1nc3ccccc3n1C2
inactive: [1] -8.65% | [2] 2.1% | [3] -7.15% | [4] -25.8% | [5] -13.4% | [6] -3.1%

O=C1c2ccccc2CC1(c1ccccc1)c1ccccc1
inactive: [1] 15.1% | [2] -5% | [3] -6.6% | [4] 10.5% | [5] -9.85% | [6] -7.5%

N#C/C(=C\NC(=S)Nc1ccccc1Cl)C(=O)c1ccc2ccccc2c1
inactive: [1] -24.4% | [2] -18% | [3] 0.7% | [4] 13.3% | [5] -35.6% | [6] -28.8%

COc1ccc2cc(OC)ccc2c1
inactive: [1] 4.95% | [2] -14.6% | [3] -1.15% | [4] 22% | [5] 1.5% | [6] 14%

C[N+]12C=CC=C1C(N1CCCC1)c1sc(-c3ccc(Cl)cc3)cc12 (stereo unspecified)
inactive: [1] 7.9% | [2] -11.3% | [3] 22% | [4] 7.3% | [5] 0.55% | [6] 16.4%

CC(I)CNC1=NCC(=O)N1 (stereo unspecified)
inactive: [1] -8.6% | [2] 5.9% | [3] -9.9% | [4] -21.1% | [5] 13.1% | [6] 13%

Cc1cccc([N+](=O)[O-])c1C
inactive: [1] 13.7% | [2] -10.4% | [3] 7.3% | [4] 23.4% | [5] 10.8% | [6] -15.6%

CCC(C)C(NS(=O)(=O)Cc1ccccc1)C(=O)O (stereo unspecified)
inactive: [1] -3.85% | [2] 16.4% | [3] 3.05% | [4] 10.9% | [5] -10.3% | [6] 6.8%

O=c1[nH]cnc2oc(-c3ccccc3)nc12
inactive: [1] -0.3% | [2] -0.7% | [3] -6.35% | [4] -41.2% | [5] -15.8% | [6] 4.75%
